ChEMBL document CHEMBL1201862, “PubChem BioAssay data set” (2004)
The whole screen tested about 58,000 […], of which about 3,400 (5.9%) were called active. No stated cut-off is given here; in the data, active = GI50 up to about 1.1 µM and inactive = higher. A selection follows. Results with a measured potency or affinity are listed apart.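 Following 48 hours of exposure in 96-well plates, responses at five concentrations were used to interpolate endpoints linearly. GI50 = concentration required for 50% inhibition of growth.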

tested on: A549; test: NCI tumour cell line growth inhibition, 48 h

How did the GI50 turn out when “[Bis(aminomethyl)ethylmethylsilane]tetrachloroplatinum(IV), CHEMBL2146192” was run?
Its GI50 is 2.57 µM.

For “[Bis(aminomethyl)tetramethylenesilane]dichloropaltinum(II), CHEMBL2146205”, which GI50 is on record?
The GI50 was 27 µM.

“mu-(1,7-nanodiamine-N,N')bis-(cis-aminedichloroplatimum (II)), CHEMBL2146215” was tested. Which GI50 did it give?
Its GI50 is 38.7 µM.

With “[Bis(aminomethyl)dimethylsilane]tetrachloroplatinum(IV), CHEMBL2146190” as the substance, how does the GI50 read?
Its GI50 is 4.91 µM.

With “[Bis(aminomethyl)diethylsilane]tetrachloroplatinum(IV), CHEMBL2146203” as the substance, how does the GI50 read?
Its GI50 is 6.84 µM.

How did the GI50 turn out when CISPLATIN, CHEMBL11359 was run?
The GI50 was 3.08 µM.

For “[Bis(aminomethyl)dimethylsilane]dichloroplatinum (II), CHEMBL2146201”, which GI50 is on record?
The GI50 was 17.4 µM.

“cis-Bis[[(trimethylsilyl)methyl]amino]tetrachloroplatinum(IV), CHEMBL2146191” was tested. Which GI50 did it give?
Its GI50 is 15.6 µM.

For “[Bis(aminomethyl)tetramethylenesilane]tetrachloropaltinum(IV), CHEMBL2146189”, which GI50 is on record?
Its GI50 is 8.34 µM.

For “[Bis(aminomethyl)pentamethylenesilane]dichloropaltinum(II), CHEMBL2146202”, which GI50 is on record?
The GI50 was 2.08 µM.

For “[Bis(aminomethyl)pentamethylenesilane]tetrachloropaltinum(IV), CHEMBL2146204”, which GI50 is on record?
Its GI50 is 2.02 µM.
